Experimental data: the supplement of paper PMC7411054

What was measured:
Conditions in all cases: treatment time: 24 h
A549-ACTB-RAB5A [1] = experiment: lowest phenotypically active concentration; higher = less potent
In short: (§1)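 Two criteria together defined phenotypic activity: deviation and reproducibility. Deviation meant ≥3 of 4 wells beyond the 95th percentile of Euclidean distances in solvent control wells, and reproducibility meant a median replicate Pearson correlation above the 95th percentile of non-replicates. Wells had been treated for 24 h at 0.3, 1, 3 or 9 µM in fifteen gene-edited A549, HepG2 and WPMY1 reporter lines before live imaging.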

A549-ACTB-RAB5A [2] = experiment: phenotypically active (imaging signature differs from DMSO and reproducible) at any of 0.3-9 uM (binary (1 = active, 0 = inactive)); higher = active
In short: as §1

A549-CANX-COX4 = experiment: as above
In short: as §1

A549-GM130-SQSTM1 [3] = experiment: as above
In short: as §1

A549-TP53BP1-CLTA = experiment: as above
In short: as §1

A549-TUBA1B-RELA [4] = experiment: as above
In short: as §1

HepG2-ACTB-RAB5A = experiment: as above
In short: as §1

HepG2-CANX-COX4 = experiment: as above
In short: as §1

HepG2-GM130-SQSTM1 = experiment: as above
In short: as §1

HepG2-TP53BP1-CLTA = experiment: as above
In short: as §1

HepG2-TUBA1B-RELA = experiment: as above
In short: as §1

WPMY1-ACTB-RAB5A = experiment: as above
In short: as §1

WPMY1-CANX-COX4 [5] = experiment: as above
In short: as §1

WPMY1-GM130-SQSTM1 [6] = experiment: as above
In short: as §1

WPMY1-TP53BP1-CLTA = experiment: as above
In short: as §1

WPMY1-TUBA1B-RELA = experiment: as above
In short: as §1

WPMY1-CANX-COX4 [7] = experiment: lowest phenotypically active concentration; higher = less potent
In short: as §1

A549-GM130-SQSTM1 [8] = experiment: as above
In short: as §1

WPMY1-GM130-SQSTM1 [9] = experiment: as above
In short: as §1

A549-TUBA1B-RELA [10] = experiment: as above
In short: as §1

| SMILES | lowest phenotypically active concentration (A549-ACTB-RAB5A [1]) [µM] | phenotypically active (A549-ACTB-RAB5A [2]) | phenotypically active (A549-CANX-COX4) | phenotypically active (A549-GM130-SQSTM1 [3]) | phenotypically active (A549-TP53BP1-CLTA) | phenotypically active (A549-TUBA1B-RELA [4]) | phenotypically active (HepG2-ACTB-RAB5A) | phenotypically active (HepG2-CANX-COX4) | phenotypically active (HepG2-GM130-SQSTM1) | phenotypically active (HepG2-TP53BP1-CLTA) | phenotypically active (HepG2-TUBA1B-RELA) | phenotypically active (WPMY1-ACTB-RAB5A) | phenotypically active (WPMY1-CANX-COX4 [5]) | phenotypically active (WPMY1-GM130-SQSTM1 [6]) | phenotypically active (WPMY1-TP53BP1-CLTA) | phenotypically active (WPMY1-TUBA1B-RELA) | lowest phenotypically active concentration (WPMY1-CANX-COX4 [7]) [µM] | lowest phenotypically active concentration (A549-GM130-SQSTM1 [8]) [µM] | lowest phenotypically active concentration (WPMY1-GM130-SQSTM1 [9]) [µM] | lowest phenotypically active concentration (A549-TUBA1B-RELA [10]) [µM] |
| --- | --- | --- | --- | --- | --- | --- | --- | --- | --- | --- | --- | --- | --- | --- | --- | --- | --- | --- | --- | --- |
| CCOC(=O)N1CCC(=C2c3ccc(Cl)cc3CCc3cccnc32)CC1 [loratadine] | 9 | 1 (active) | 0 (inactive) | 0 (inactive) | 0 (inactive) | 0 (inactive) | 0 (inactive) | 1 (active) | 0 (inactive) | 0 (inactive) | 0 (inactive) | 0 (inactive) | 0 (inactive) | 0 (inactive) | 0 (inactive) | 0 (inactive) | – | – | – | – |
| O=C(O/N=C1\c2ccccc2-c2nc3ccccc3nc21)c1ccco1 | 9 | 1 (active) | 0 (inactive) | 0 (inactive) | 0 (inactive) | 0 (inactive) | 0 (inactive) | 0 (inactive) | 0 (inactive) | 0 (inactive) | 0 (inactive) | 1 (active) | 1 (active) | 0 (inactive) | 1 (active) | 1 (active) | 9 | – | – | – |
| CC(=O)C1=C(O)[C@]2(C)C(=CC1=O)Oc1c(C(C)=O)c(O)c(C)c(O)c12 [(+)-Usnic acid] | – | 0 (inactive) | 0 (inactive) | 1 (active) | 0 (inactive) | 0 (inactive) | 0 (inactive) | 0 (inactive) | 0 (inactive) | 0 (inactive) | 0 (inactive) | 0 (inactive) | 0 (inactive) | 0 (inactive) | 0 (inactive) | 0 (inactive) | – | 9 | – | – |
| OCCOCCN1CCN(C2=Nc3ccccc3Sc3ccccc32)CC1 [Quetiapine hemifumarate] | – | 0 (inactive) | 0 (inactive) | 1 (active) | 0 (inactive) | 0 (inactive) | 0 (inactive) | 0 (inactive) | 0 (inactive) | 0 (inactive) | 0 (inactive) | 0 (inactive) | 0 (inactive) | 0 (inactive) | 0 (inactive) | 0 (inactive) | – | 9 | – | – |
| CC(C)c1ccc(-c2cc(=O)c3ccccc3o2)cc1 | 9 | 1 (active) | 0 (inactive) | 0 (inactive) | 0 (inactive) | 0 (inactive) | 0 (inactive) | 0 (inactive) | 0 (inactive) | 0 (inactive) | 0 (inactive) | 0 (inactive) | 0 (inactive) | 1 (active) | 0 (inactive) | 0 (inactive) | – | – | 3 | – |
| COc1cc2nc3occc3c(OC)c2cc1OC [Kokusaginine] | – | 0 (inactive) | 0 (inactive) | 1 (active) | 0 (inactive) | 0 (inactive) | 0 (inactive) | 0 (inactive) | 0 (inactive) | 0 (inactive) | 0 (inactive) | 0 (inactive) | 0 (inactive) | 0 (inactive) | 0 (inactive) | 0 (inactive) | – | 3 | – | – |
| Cc1c[nH]c2ncnc(-c3ccc(NC(=O)N(CCO)c4ccccc4)cc3)c12 | 9 | 1 (active) | 0 (inactive) | 0 (inactive) | 0 (inactive) | 0 (inactive) | 0 (inactive) | 0 (inactive) | 0 (inactive) | 0 (inactive) | 0 (inactive) | 0 (inactive) | 0 (inactive) | 0 (inactive) | 0 (inactive) | 1 (active) | – | – | – | – |
| CCc1ccc(/C=C/C(=O)Nc2ccc(C(C)=O)cc2)o1 [Heclin] | – | 0 (inactive) | 0 (inactive) | 1 (active) | 0 (inactive) | 1 (active) | 0 (inactive) | 0 (inactive) | 0 (inactive) | 0 (inactive) | 0 (inactive) | 0 (inactive) | 0 (inactive) | 0 (inactive) | 0 (inactive) | 0 (inactive) | – | 9 | – | 9 |
| O=C(COc1cccc2c(=O)[nH]ccc12)c1ccccc1 | – | 0 (inactive) | 0 (inactive) | 1 (active) | 0 (inactive) | 0 (inactive) | 0 (inactive) | 0 (inactive) | 0 (inactive) | 0 (inactive) | 0 (inactive) | 0 (inactive) | 0 (inactive) | 0 (inactive) | 0 (inactive) | 0 (inactive) | – | 9 | – | – |
| Cn1c(=O)c2nc[nH]c2n(C)c1=O [theophylline] | – | 0 (inactive) | 0 (inactive) | 1 (active) | 0 (inactive) | 0 (inactive) | 0 (inactive) | 0 (inactive) | 0 (inactive) | 0 (inactive) | 0 (inactive) | 0 (inactive) | 0 (inactive) | 0 (inactive) | 0 (inactive) | 0 (inactive) | – | 9 | – | – |
| O=C(Nc1ccccc1)N1CCN(c2nc(-c3ccccc3)ns2)CC1 | – | 0 (inactive) | 0 (inactive) | 0 (inactive) | 0 (inactive) | 0 (inactive) | 0 (inactive) | 1 (active) | 0 (inactive) | 1 (active) | 1 (active) | 0 (inactive) | 0 (inactive) | 1 (active) | 0 (inactive) | 0 (inactive) | – | – | 9 | – |
| CC(C)N(CCCNC(=O)Nc1ccc(C(C)(C)C)cc1)C[C@H]1O[C@@H](n2ccc3c(N)ncnc32)[C@H](O)[C@@H]1O | – | 0 (inactive) | 0 (inactive) | 0 (inactive) | 0 (inactive) | 0 (inactive) | 1 (active) | 0 (inactive) | 1 (active) | 1 (active) | 1 (active) | 0 (inactive) | 0 (inactive) | 0 (inactive) | 0 (inactive) | 1 (active) | – | – | – | – |
| COc1cc(-c2cn(C)c(=O)c3cnccc23)c(OC)cc1CN(C)C | – | 0 (inactive) | 0 (inactive) | 0 (inactive) | 1 (active) | 0 (inactive) | 1 (active) | 0 (inactive) | 1 (active) | 0 (inactive) | 1 (active) | 0 (inactive) | 0 (inactive) | 0 (inactive) | 0 (inactive) | 1 (active) | – | – | – | – |
| Nc1ncnc2c1ncn2[C@@H]1O[C@H](CO)[C@@H](O)[C@H]1O [Adenosine] | – | 0 (inactive) | 0 (inactive) | 0 (inactive) | 0 (inactive) | 0 (inactive) | 1 (active) | 0 (inactive) | 0 (inactive) | 0 (inactive) | 0 (inactive) | 0 (inactive) | 0 (inactive) | 0 (inactive) | 0 (inactive) | 0 (inactive) | – | – | – | – |
| O=C1NN(c2ccc(F)c(Cl)c2)C(=O)/C1=C\c1ccc([N+](=O)[O-])o1 | – | 0 (inactive) | 0 (inactive) | 1 (active) | 0 (inactive) | 0 (inactive) | 0 (inactive) | 0 (inactive) | 0 (inactive) | 0 (inactive) | 0 (inactive) | 0 (inactive) | 1 (active) | 1 (active) | 0 (inactive) | 0 (inactive) | 9 | 3 | 9 | – |
